Publication PMC5540273 (PLoS ONE, 2017)

Tests used:
Conditions in all cases: concentration: 1 μM, replicates: in singlicate; n = 1
PKN1 = test system: PKN1
PKN2 = test system: PKN2
PLK1 = test system: PLK1
PLK2 = test system: PLK2
PLK3 = test system: PLK3
PLK4 = test system: PLK4
PRKCD = test system: PRKCD
PRKCE = test system: PRKCE
PRKCH = test system: PRKCH
PRKCI = test system: PRKCI
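Note: KINOMEscan kinase panel screen.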

| Structure (SMILES) | %Inh (PKN1) [%] | %Inh (PKN2) [%] | %Inh (PLK1) [%] | %Inh (PLK2) [%] | %Inh (PLK3) [%] | %Inh (PLK4) [%] | %Inh (PRKCD) [%] | %Inh (PRKCE) [%] | %Inh (PRKCH) [%] | %Inh (PRKCI) [%] |
| --- | --- | --- | --- | --- | --- | --- | --- | --- | --- | --- |
| COc1cc2ncn(-c3cc(OCC4CCCO4)c(C(N)=O)s3)c2cc1OC (stereo not drawn) [GSK204607] | 0 | 0 | 98.9 | 99.4 | 98.3 | 0 | 0 | 2 | 0 | 100 |
| Cc1cc(NCC(c2ccccc2)c2ccccc2)nc(NCc2ccc(C(F)(F)F)cc2)n1 [GW497681] | 0 | 0 | 0 | 0 | 0 | 3 | 0 | 0 | 0 | 2 |
| Cc1ccc(C(=O)Nc2ccc(Nc3ccnc4cc(-c5ccccn5)ccc34)cc2O)cc1.Cl [GW440146] | 0 | 0 | 0 | 0 | 0 | 10 | 0 | 0 | 24 | 5 |
| O=C(Nc1n[nH]c2nc(-c3nccs3)c(Br)cc12)C1CCCC1 [SB-742609] | 0 | 0 | 0 | 0 | 0 | 0 | 5 | 0 | 2 | 12 |
| COc1cc2nccc(Nc3ccc(NC(=O)c4ccc(C)cc4)c(O)c3)c2cc1OC.Cl [GW440132] | 0 | 0 | 0 | 0 | 0 | 13 | 24 | 0 | 17 | 12 |
| O=S(=O)(c1ccc(-c2ccnc3[nH]ccc23)cc1)N1CCCC1 [GSK846226] | 40 | 0 | 0 | 4 | 0 | 0 | 0 | 2 | 0 | 20 |
| COc1ccc(Nc2nccc(-c3cccc(NC(=O)c4cc5cc(F)ccc5[nH]4)c3)n2)cc1 [GSK1229782] | 0 | 0 | 24 | 0 | 0 | 4 | 42 | 43 | 20 | 32 |
| O=C(O)COc1ncnc2cc(-c3ccc4[nH]ncc4c3)sc12 | 30 | 19 | 2 | 18 | 12 | 15 | 19 | 10 | 0 | 3 |
| O=C1NC(=O)C(N2CCc3ccccc32)=C1c1ccccc1Cl [SB-373598] | 0 | 13 | 14 | 0 | 0 | 12 | 19 | 3 | 30 | 0 |
| COc1ccc(C2=C(Nc3cccc(C(=O)O)c3)C(=O)NC2=O)cc1 [SB-390765] | 18 | 7 | 21 | 48 | 21 | 2 | 5 | 25 | 4 | 47 |
| Cc1ccccc1-n1cnc2c(N)ncnc21 [SKF-97510] | 0 | 0 | 0 | 0 | 0 | 0 | 0 | 0 | 0 | 0 |
| O=C(Nc1ccc2c(c1)OCO2)NC1CCN(c2ccnc(Nc3ccc(F)cc3)n2)C1 (stereo not drawn) [GSK1379724] | 4 | 0 | 0 | 0 | 0 | 0 | 0 | 7 | 0 | 0 |
| Fc1cc(Cl)ccc1Nc1ccnc2cc(-c3ccc(CN4CCCCC4)o3)ccc12 [GW560116] | 0 | 0 | 0 | 0 | 0 | 51 | 0 | 5 | 0 | 0 |
| Nc1nc(-c2nccs2)c(-c2ccnc3ccccc23)s1 [GW693542] | 6 | 2 | 0 | 0 | 0 | 0 | 1 | 8 | 16 | 30 |
| COc1cc(Nc2nccc(N3CCC(NC(=O)Nc4cc(C)ccc4C)C3)n2)cc(OC)c1OC (stereo not drawn) [GSK1379762] | 41 | 0 | 0 | 0 | 0 | 28 | 0 | 0 | 7 | 33 |
| COc1cccc(-c2cc(-c3c[nH]nc3-c3ccccn3)ccn2)c1 [GW680338] | 0 | 7 | 13 | 0 | 7 | 0 | 12 | 13 | 1 | 0 |
| CN(C)CCN(C)C(=O)c1cc(-c2ccncc2)c(-c2ccc(Cl)c(O)c2)o1.Cl.Cl [SB-710397] | 17 | 0 | 8 | 0 | 0 | 0 | 0 | 47 | 22 | 33 |
| Cn1ccc2ncnc(Oc3ccc(NC(=O)Nc4ccccc4)cc3)c21 | 2 | 0 | 0 | 0 | 0 | 11 | 7 | 4 | 0 | 11 |
